Screening results: PubChem, National Center for Advancing Translational Sciences (NCATS)
The full list was thinned out, with hits kept by preference.
PGK inhibitor – T. brucei PGK inhibition. P07378. PGK/GAPDH coupled, Kinase-Glo luminescence, 60 min. Potency, µM (highest dose often 57.5 µM), inactives show at the highest dose activity change, negative = inhibition, most hits filed as inhibitors. 0.043% of 380,000 active. AID 602233; active means well fitted inhibition curve with a large enough effect; inconclusive means small, poorly fitted or top-dose-only effect; inactive means no such curve, though single readings can be large or run the other way; further: potency means the concentration at half of the fitted maximal effect; nearly all actives have a fitted effect of over 60% in size
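Recombinant glycosomal PGK reaction used 1,3-bisphosphoglycerate generated in-well by GAPDH (100nM final) in 100mM TEA pH 7.6, 5mM MgCl2, 0.01% Tween-20. After 60 minutes at room temperature, ATP was read by Kinase-Glo Plus luminescence end-point.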
PI5P4Ka inh – blocks human PI5P4K alpha kinase activity; 1.2% of 330,000 active; AID 652105; P48426; max response, %; PI5P4Kalpha enzyme, ADP-Glo luminescence, 60 min; active compounds read low; active means max response of -50% or lower; inconclusive means between -30% and -50%; inactive means -30% or higher; further: value at the top dose of about 77 µM
Target sequence (P48426 whole entry, looked up): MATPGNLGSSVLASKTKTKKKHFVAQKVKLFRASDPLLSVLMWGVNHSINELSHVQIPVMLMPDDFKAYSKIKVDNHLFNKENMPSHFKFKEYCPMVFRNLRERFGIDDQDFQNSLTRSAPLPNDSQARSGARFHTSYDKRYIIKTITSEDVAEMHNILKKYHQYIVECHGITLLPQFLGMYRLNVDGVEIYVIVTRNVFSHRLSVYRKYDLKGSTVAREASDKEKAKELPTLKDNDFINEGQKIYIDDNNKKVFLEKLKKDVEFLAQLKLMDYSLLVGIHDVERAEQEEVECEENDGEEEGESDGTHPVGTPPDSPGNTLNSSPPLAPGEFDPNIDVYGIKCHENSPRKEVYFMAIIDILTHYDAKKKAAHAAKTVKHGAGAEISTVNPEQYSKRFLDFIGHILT
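Quantitative HTS of the MLSMR library against PI5P4Kalpha with substrate. ATP added last at 5 microM final; room temperature, 60 minutes. Remaining ATP depleted, ADP converted and read as luminescence.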
PI4K2A inh – PI4K2A (human) kinase inhibition; Q9BTU6; 0.13% of 420,000 active; AID 1346378; purified PI4K2A, ADP-Glo luminescence, 1 h; active compounds read low; activity change, negative = inhibition, % at 76.9 µM; in the data active means activity change below about -50%; inconclusive means mostly about -30% to -49%;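 further: -100% = wells without enzyme as full effect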
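In this quantitative HTS, ADP production by PI4K2A was quantified luminescently after 1 h at ambient temperature; 100 microM adenosine served as plate-quality control.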
Pin1 inhibitor – blocks the human prolyl isomerase Pin1. Pin1 FP peptide displacement, HiFluor488, 10 min. Potency, µM (highest dose often 115 µM), for the others: top-dose activity, negative = inhibition, usual class: inhibitors. Q13526. AID 504891. 0.009% of 390,000 active; active means well fitted inhibition curve with a large enough effect in the polarisation, with a control signal flat, not every such curve was filed as active; inconclusive means small, poorly fitted or top-dose-only effect, or effect the other way, or a change in a side signal; inactive means no such curve, though single readings can be large or run the other way; the % refers to the polarisation; further: potency means the concentration at half of the fitted maximal effect
Target sequence (Q13526 whole entry, looked up): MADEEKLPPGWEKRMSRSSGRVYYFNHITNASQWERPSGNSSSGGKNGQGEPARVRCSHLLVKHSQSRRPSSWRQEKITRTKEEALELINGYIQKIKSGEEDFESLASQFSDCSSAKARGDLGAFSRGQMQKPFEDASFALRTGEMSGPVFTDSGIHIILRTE
An asterisk follows results filed as active; i = inactive; ? = inconclusive; . = not tested or not shown. Unless noted, on the % scale 0 is the no-effect control and ±100 the full control effect.

SMILES | PGK inhibitor | PI5P4Ka inh | PI4K2A inh | Pin1 inhibitor
CC1=C(O)C(=O)C=C2C1=CC=C1C2(C)CCC2(C)C3CC(C)(C(=O)O)CCC3(C)CCC12C (stereo not drawn) | -4.8% | -72.1* | -27.1 | ?
Cc1c(CCNS(=O)(=O)c2ccccc2)sc2nc(-c3ccc(Cl)cc3)nn12 | i | . | 3.0 | ?
CCCCOc1ccc(C(=O)NCCc2csc(-c3ccc(OC)cc3)n2)cc1 | -1.7% | . | -0.6 | ?
COc1ccc(CN2C(=O)NC(=O)/C(=C/c3ccoc3)C2=O)cc1 | ? | -71.1* | -17.0 | ?
CCOCCOC(C)=O | . | . | i | .
CCOC(=O)c1c(/N=C/C2C(=O)NC(=S)NC2=O)sc2c1CCC2 | -0.9% | -78.5* | 3.7 | ?
CCOc1ccc(-c2cn3c(n2)sc2cc(C(=O)N4CCCC(C)C4)ccc23)cc1 (stereo not drawn) | i | . | 0.1 | ?
O=C1NC(=O)C(=Cc2cccs2)C(=O)N1 | -5.4% | -18.8 | -25.5 | -1.7%
O=C1C=C(N2CC2)c2ccccc2C1=O | -28.9% | -66.2* | ? | .
C=CCN1C(=O)NC(=O)/C(=C/c2ccoc2)C1=O | ? | -68.7* | -6.2 | ?
COc1ccc2c3c1O[C@H]1[C@@H](O)C=C[C@H]4[C@@H](C2)N(C)CC[C@@]341 | . | . | i | .
C=CCN1C(=O)/C(=C/c2cc(C)n(-c3ccccn3)c2C)C(=O)NC1=S | -11.4% | ? | -1.7 | 23.4%
Cc1cc(C=C2C(=O)NC(=S)NC2=O)c(C)n1-c1ccc2c(c1)OCO2 | -12.3% | -71.8* | -24.6 | 2.1%
COc1ccc(/C=C2\C(=O)NC(=O)N(CCC3=CCCCC3)C2=O)c(OC)c1 | -3.7% | ? | ? | 19.9%
CCN(CC)C(=O)c1ccc2c(c1)C1C(Cl)C(Sc3ccccc3[N+](=O)[O-])CC1C(C(=O)O)N2 (stereo not drawn) | -23.8% | -59.5* | -22.7 | ?
CCN1CCCC1CNC(=O)C(O)(c1ccccc1)c1ccccc1 (stereo not drawn) | . | . | 4.3 | .
COc1ccc(CNC(=O)CSCc2cnn(-c3ccccc3)c2-n2cccc2)cc1OC | -1.4% | . | 1.4 | ?
CCOc1ccc(N2C(=O)/C(=C/c3ccco3)C(=O)NC2=S)cc1 | ? | -82.1* | -81.0* | ?
Cn1cc(C=C2C(=O)NC(=O)NC2=O)c2ccccc21 | -9.6% | -24.3 | -1.2 | ?
C=CCn1c(O)c(/C(CC)=N/NC(=S)Nc2ccccc2)c(=O)[nH]c1=O | i | -26.0 | 0.4 | -7.1%
CCC(C)N1C(=O)/C(=C/c2ccc3c(c2)CCN3CCCCl)C(=O)NC1=S (stereo not drawn) | -6.0% | -66.8* | -20.7 | ?
Cc1cccc(Oc2nc3c(C)cccn3c(=O)c2/C=C(\C#N)c2nc3ccccc3s2)c1 | 6.1% | . | -6.0 | ?
CC(C)=CCN1CC[C@@]2(C)c3cc(O)ccc3C[C@@H]1[C@@H]2C | . | . | i | .
O=C1NC(=O)C(=Cc2csc3ccccc23)C(=O)N1 | -8.5% | -73.2* | ? | 5.7%
NS(=O)(=O)c1ccc(-c2ccc(C=C3C(=O)NC(=O)NC3=O)o2)cc1 | -1.2% | -63.9* | ? | 7.6%
SMILES | PGK inhibitor | PI5P4Ka inh | PI4K2A inh | Pin1 inhibitor
COc1ccc(CN2C(=O)NC(=O)/C(=C/c3ccc(OC)c(OC)c3OC)C2=O)cc1 | 4.7% | -16.8 | -10.3 | 19.9%
CC(=O)c1cccc(NC(=O)CSc2ncc3c(n2)-c2cc(Cl)ccc2N(Cc2ccccc2)S3(=O)=O)c1 | -9.4% | . | -0.7 | 45.4%
CC(Cc1ccc(OCC(=O)O)cc1)NCC(O)c1cccc(Cl)c1 (stereo not drawn) | . | . | -0.1 | .
C[C@]12CC[C@H]3[C@@H](CCC4=CC(=O)CC[C@@]43C)[C@@H]1CC[C@@H]2C(=O)O | . | . | -5.8 | .
COc1cccc(C(=O)CCN[C@@H](C)[C@H](O)c2ccccc2)c1 | . | . | 4.6 | .
O=C1c2ccccc2-c2cc3ccccc3cc21 | -11.0% | 19.9 | 5.3 | -6.9%
CC/C(=N\NC(=O)c1ccccc1)c1c(O)n(Cc2ccccc2)c(=O)[nH]c1=O | -5.0% | -85.4* | -10.5 | ?
C=CCN1C(=O)NC(=O)/C(=C/c2ccc(N(C)C)c(Br)c2)C1=O | i | -59.2* | -8.1 | 4.0%
O=C1NC(=O)C(=Cc2ccc(SC3CCCCC3)o2)C(=O)N1 | ? | -74.8* | -27.1 | -12.2%
O=C1NC(=O)N(c2cccc(Br)c2)C(=O)/C1=C/c1ccsc1 | -9.8% | -64.5* | -6.3 | ?
O=C1NC(=S)N(c2ccccc2F)C(=O)/C1=C\c1cccs1 | i | -91.1* | -8.7 | ?
CC/C(=N\NC(=O)c1ccccc1O)c1c(O)n(C2CCCCC2)c(=O)[nH]c1=O | i | -74.1* | -3.4 | -0.9%
O=C1NC(=O)C(=Cc2ccc(-c3cc(Cl)ccc3[N+](=O)[O-])o2)C(=O)N1 | -4.9% | -52.7* | -14.0 | 37.9%
CN1CCC(N(Cc2ccccc2)c2ccccc2)CC1 | . | . | 0.1 | .
C=CCn1c(O)c(/C(C)=N/NC(=S)Nc2ccccc2)c(=O)[nH]c1=O | -4.5% | -63.6* | -6.2 | -58.0%
ClCc1cccc(Cl)c1 | . | . | 2.9 | .
CCOc1ccc(N2C(=O)/C(=C\c3cccs3)C(=O)NC2=S)cc1 | -6.9% | -64.4* | -25.6 | ?
O=C(C1CCCN(S(=O)(=O)c2cccc3nsnc23)C1)N1CCN(c2cccc(Cl)c2)CC1 (stereo not drawn) | -2.9% | . | -2.0 | ?
CCc1ccc(C2CCNCC2)cc1 | . | . | 1.2 | .
CC(Cc1ccc(O)cc1)NCC(O)c1ccc(O)c(O)c1 (stereo not drawn) | ? | -58.8* | -7.8 | .
Cc1ccc(N2C(=O)NC(=O)/C(=C/c3cnn(-c4ccc(C)cc4)c3)C2=O)cc1 | i | -16.5 | -4.2 | 9.2%
CN1CCc2cc(O)cc3c2[C@H]1Cc1ccc(O)c(O)c1-3 | -6.0% | -52.2* | -10.2 | 15.7%
CCCN1CCc2cc(O)cc3c2[C@H]1Cc1ccc(O)c(O)c1-3 | -8.8% | ? | -4.4 | ?
COc1ccc(CN2C(=O)NC(=O)/C(=C/c3cc(OC)c(OC)c(OC)c3)C2=O)cc1 | 11.6% | -50.7* | -17.1 | 18.4%
C[C@H]1[C@@H]2Cc3ccc(O)cc3[C@@]1(C)CCN2C | . | . | -1.4 | .
SMILES | PGK inhibitor | PI5P4Ka inh | PI4K2A inh | Pin1 inhibitor
CCC(=NCC1CCCO1)c1c(O)n(Cc2ccccc2)c(=O)[nH]c1=O (stereo not drawn) | 1.4% | 6.0 | -1.0 | 4.9%
CN(C)c1ccc(CN2CCc3nc(N4CCN(c5ccccn5)CC4)ncc3C2)cc1 | i | . | -8.7 | ?
O=C1NC(=O)C(=Cc2coc3ccccc3c2=O)C(=O)N1 | . | -76.7* | -11.8 | ?
Cc1ccc(N2C(=O)NC(=O)/C(=C/c3ccoc3)C2=O)cc1 | 11.2µM* | -82.9* | -23.9 | ?
CCN(CC)C(=O)c1ccc2c(c1)C1C=CCC1C(C(=O)O)N2 (stereo not drawn) | 17.8µM* | ? | -25.9 | ?
CN1C2CCC(C)(C)C1CC(OC(=O)C(O)(c1cccs1)c1cccs1)C2 (stereo not drawn) | . | . | 0.5 | .
N#Cc1c(/N=C/C2C(=O)NC(=S)NC2=O)sc2c1CCCC2 | 2.2% | -55.4* | -15.4 | ?
